In ChEMBL document CHEMBL1961873, “Compounds: GSK PKIS; Assays: Nanosyn kinase panel” (2012) one finds inhibition data, which are given here for seven molecules.

Assay [1] has as its target MAP/microtubule affinity-regulating kinase 3 (Homo sapiens) (UniProt P27448). As to conditions: at 1 µM.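 Also: reported values are averaged percent inhibition of MARK3.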
The target of assay [2] is T1, MAP/microtubule affinity-regulating kinase 4 (Homo sapiens) (UniProt Q96L34).
T1 sequence (whole entry): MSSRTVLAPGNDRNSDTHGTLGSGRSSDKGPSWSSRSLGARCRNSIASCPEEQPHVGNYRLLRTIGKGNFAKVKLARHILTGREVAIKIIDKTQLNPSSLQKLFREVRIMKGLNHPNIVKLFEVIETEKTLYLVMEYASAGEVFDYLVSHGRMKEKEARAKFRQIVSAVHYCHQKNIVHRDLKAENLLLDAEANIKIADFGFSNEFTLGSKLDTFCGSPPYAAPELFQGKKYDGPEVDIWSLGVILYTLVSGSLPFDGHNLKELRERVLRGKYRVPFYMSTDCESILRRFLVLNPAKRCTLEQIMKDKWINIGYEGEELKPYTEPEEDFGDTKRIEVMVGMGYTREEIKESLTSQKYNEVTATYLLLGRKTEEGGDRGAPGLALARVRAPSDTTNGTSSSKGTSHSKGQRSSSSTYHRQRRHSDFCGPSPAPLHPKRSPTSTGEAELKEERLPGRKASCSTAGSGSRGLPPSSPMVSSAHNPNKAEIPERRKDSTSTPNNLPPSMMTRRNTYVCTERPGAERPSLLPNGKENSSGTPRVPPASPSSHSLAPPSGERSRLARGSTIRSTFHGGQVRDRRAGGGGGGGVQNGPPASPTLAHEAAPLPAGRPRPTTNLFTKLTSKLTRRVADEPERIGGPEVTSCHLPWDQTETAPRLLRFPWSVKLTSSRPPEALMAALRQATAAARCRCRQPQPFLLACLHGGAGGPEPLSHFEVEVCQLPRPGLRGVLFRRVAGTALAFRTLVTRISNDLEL
As to conditions: at 0.1 µM.

In assay [3] the target is T1, MAP/microtubule affinity-regulating kinase 4 (Homo sapiens). As to conditions: at 1 µM.
In assay [4] the target is Maternal embryonic leucine zipper kinase (Homo sapiens) (UniProt Q14680). To be noted: at 0.1 µM.
Assay [5] has the same target. To be noted: at 1 µM.
For assay [6], the target named is MAP kinase-interacting serine/threonine-protein kinase 1 (Homo sapiens) (UniProt Q9BUB5). As to conditions: at 0.1 µM.
For assay [7] the target is unchanged. As to conditions: at 1 µM.
The target in assay [8] is MAP kinase-interacting serine/threonine-protein kinase 2 (Homo sapiens) (UniProt Q9HBH9). As to conditions: at 0.1 µM.
For assay [9] the target is unchanged. To be noted: at 1 µM.
For assay [10], the target named is Serine/threonine-protein kinase MARK2 (Homo sapiens) (UniProt Q7KZI7). As to conditions: at 0.1 µM.
Assay [11] has the same target. To be noted: at 1 µM.
In assay [12] the target is PAS domain-containing serine/threonine-protein kinase (Homo sapiens) (UniProt Q96RG2). To be noted: at 0.1 µM.
Assay [13] shares this target. As to conditions: at 1 µM.
Assay [14] deals with Phosphorylase b kinase gamma catalytic chain, skeletal muscle/heart isoform (Homo sapiens) (UniProt Q16816). As to conditions: at 0.1 µM.
The target is the same in assay [15]. To be noted: at 1 µM.
Assay [16] deals with T2, Phosphorylase b kinase gamma catalytic chain, liver/testis isoform (Homo sapiens) (UniProt P15735).
T2 sequence (whole entry): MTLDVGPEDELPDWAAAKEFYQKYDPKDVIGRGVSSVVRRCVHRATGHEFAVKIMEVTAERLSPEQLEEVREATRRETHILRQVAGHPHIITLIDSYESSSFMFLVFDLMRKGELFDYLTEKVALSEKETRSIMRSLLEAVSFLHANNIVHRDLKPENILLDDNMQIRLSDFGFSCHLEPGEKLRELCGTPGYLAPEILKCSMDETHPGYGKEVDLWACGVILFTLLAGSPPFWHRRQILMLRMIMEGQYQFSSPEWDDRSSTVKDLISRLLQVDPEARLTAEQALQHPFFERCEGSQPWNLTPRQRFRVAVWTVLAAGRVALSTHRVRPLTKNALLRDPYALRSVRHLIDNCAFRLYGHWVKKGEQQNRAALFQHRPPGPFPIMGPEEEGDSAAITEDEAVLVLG
As to conditions: at 0.1 µM.

For assay [17], the target named is T2, Phosphorylase b kinase gamma catalytic chain, liver/testis isoform (Homo sapiens). To be noted: at 1 µM.
In assay [18] the target is Serine/threonine-protein kinase pim-1 (Homo sapiens) (UniProt P11309). As to conditions: at 0.1 µM.
Assay [19] shares this target. To be noted: at 1 µM.
Assay [20] concerns the target Serine/threonine-protein kinase pim-2 (Homo sapiens) (UniProt Q9P1W9). To be noted: at 0.1 µM.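 Also: reported value is the mean percent inhibition of PIM2, measured in the GSK PKIS kinase inhibitor set screen.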

Molecules are shown by their SMILES.

Chain of MAP kinase-interacting serine/threonine-protein kinase 2 (Homo sapiens) (Q9HBH9 whole entry, looked up): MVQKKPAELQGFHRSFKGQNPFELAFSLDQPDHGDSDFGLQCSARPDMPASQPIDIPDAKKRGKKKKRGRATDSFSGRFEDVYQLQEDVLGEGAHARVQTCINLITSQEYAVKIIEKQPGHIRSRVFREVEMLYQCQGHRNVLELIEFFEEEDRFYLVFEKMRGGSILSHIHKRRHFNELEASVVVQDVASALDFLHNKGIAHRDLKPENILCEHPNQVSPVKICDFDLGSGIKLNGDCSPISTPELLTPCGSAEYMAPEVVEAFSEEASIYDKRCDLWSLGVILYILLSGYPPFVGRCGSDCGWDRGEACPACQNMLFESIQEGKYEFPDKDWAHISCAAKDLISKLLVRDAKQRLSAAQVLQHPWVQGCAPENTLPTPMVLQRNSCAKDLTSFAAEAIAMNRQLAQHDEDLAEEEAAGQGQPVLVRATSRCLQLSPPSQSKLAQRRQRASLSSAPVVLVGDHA
Chain of Maternal embryonic leucine zipper kinase (Homo sapiens) (Q14680 whole entry, looked up): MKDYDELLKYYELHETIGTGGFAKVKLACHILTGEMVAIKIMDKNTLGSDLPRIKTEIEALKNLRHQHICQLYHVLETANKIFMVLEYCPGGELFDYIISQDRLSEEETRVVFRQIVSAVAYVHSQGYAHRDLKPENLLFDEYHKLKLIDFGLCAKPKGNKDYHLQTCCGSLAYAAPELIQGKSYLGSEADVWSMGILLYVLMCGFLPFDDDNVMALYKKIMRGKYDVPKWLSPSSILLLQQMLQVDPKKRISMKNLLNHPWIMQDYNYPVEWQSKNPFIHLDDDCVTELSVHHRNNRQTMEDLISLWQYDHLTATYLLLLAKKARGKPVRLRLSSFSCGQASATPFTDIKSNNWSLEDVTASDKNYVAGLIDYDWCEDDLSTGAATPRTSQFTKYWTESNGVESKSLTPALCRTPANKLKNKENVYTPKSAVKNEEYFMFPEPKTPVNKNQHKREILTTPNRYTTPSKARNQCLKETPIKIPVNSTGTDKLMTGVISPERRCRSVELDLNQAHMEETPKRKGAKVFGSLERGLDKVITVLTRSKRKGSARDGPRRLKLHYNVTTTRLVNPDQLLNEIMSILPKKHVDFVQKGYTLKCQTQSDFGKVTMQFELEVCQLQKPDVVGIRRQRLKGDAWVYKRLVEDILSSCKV
Chain of Serine/threonine-protein kinase MARK2 (Homo sapiens) (Q7KZI7 whole entry): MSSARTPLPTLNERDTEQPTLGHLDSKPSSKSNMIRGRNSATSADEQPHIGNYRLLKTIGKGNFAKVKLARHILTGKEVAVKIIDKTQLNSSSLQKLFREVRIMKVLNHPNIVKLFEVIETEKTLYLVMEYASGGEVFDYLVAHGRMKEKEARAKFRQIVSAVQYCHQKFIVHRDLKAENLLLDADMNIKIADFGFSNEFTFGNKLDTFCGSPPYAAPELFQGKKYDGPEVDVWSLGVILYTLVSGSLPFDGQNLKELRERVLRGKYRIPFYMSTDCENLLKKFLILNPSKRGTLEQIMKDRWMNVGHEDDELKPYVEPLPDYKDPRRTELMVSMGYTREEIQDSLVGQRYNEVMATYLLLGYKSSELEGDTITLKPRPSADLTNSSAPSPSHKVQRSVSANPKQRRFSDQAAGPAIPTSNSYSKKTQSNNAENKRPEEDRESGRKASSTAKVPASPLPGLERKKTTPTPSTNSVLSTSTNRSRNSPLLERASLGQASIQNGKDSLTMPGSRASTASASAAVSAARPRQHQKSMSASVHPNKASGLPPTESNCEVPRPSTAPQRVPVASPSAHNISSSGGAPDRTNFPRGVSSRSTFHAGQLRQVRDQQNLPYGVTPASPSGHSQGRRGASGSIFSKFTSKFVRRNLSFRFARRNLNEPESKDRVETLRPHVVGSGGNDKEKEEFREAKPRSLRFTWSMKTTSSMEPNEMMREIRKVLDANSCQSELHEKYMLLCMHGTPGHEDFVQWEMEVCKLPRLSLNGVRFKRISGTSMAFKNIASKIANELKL
Chain of Serine/threonine-protein kinase pim-2 (Homo sapiens) (Q9P1W9 whole entry, looked up): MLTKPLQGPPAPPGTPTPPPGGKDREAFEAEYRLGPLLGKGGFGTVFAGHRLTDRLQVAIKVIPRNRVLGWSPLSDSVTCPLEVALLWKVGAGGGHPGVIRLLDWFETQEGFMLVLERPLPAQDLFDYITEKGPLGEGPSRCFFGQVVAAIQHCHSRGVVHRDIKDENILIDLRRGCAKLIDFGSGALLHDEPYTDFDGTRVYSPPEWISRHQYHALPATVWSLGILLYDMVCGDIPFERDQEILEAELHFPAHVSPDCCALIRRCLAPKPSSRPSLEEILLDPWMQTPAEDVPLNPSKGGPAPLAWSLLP
Chain of MAP/microtubule affinity-regulating kinase 3 (Homo sapiens) (P27448 whole entry, looked up): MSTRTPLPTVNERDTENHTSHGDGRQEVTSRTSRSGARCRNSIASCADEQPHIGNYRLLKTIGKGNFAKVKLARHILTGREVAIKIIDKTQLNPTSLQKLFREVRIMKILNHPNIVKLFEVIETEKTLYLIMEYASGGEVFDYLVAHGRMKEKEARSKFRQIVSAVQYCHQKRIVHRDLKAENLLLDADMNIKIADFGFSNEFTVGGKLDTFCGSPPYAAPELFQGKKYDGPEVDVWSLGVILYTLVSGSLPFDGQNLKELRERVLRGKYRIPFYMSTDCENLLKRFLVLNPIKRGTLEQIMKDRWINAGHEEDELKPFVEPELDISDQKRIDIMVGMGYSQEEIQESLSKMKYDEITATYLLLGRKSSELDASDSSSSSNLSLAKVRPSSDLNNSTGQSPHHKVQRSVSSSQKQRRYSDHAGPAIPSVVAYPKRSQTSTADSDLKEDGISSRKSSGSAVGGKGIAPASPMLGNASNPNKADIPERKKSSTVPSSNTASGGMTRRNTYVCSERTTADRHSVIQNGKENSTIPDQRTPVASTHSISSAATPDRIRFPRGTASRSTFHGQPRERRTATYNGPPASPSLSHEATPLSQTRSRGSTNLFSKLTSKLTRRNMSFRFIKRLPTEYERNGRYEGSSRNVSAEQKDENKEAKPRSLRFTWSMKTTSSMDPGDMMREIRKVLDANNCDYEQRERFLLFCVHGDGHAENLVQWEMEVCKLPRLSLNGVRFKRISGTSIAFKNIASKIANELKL
Chain of MAP kinase-interacting serine/threonine-protein kinase 1 (Homo sapiens) (Q9BUB5 whole entry, looked up): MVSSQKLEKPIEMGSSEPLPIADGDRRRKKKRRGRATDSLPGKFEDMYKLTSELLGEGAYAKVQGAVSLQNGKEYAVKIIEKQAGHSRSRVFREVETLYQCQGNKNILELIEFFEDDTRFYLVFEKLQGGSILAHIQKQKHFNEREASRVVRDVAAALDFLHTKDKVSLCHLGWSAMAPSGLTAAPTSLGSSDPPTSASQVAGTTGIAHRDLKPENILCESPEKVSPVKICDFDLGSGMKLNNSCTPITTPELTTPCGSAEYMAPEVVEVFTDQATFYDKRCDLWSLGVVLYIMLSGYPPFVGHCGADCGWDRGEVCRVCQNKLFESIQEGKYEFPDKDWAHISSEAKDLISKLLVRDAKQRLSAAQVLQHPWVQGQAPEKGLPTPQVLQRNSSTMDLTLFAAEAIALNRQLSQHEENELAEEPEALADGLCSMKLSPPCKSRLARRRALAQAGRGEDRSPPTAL
Chain of Phosphorylase b kinase gamma catalytic chain, skeletal muscle/heart isoform (Homo sapiens) (Q16816 whole entry, looked up, canonical isoform): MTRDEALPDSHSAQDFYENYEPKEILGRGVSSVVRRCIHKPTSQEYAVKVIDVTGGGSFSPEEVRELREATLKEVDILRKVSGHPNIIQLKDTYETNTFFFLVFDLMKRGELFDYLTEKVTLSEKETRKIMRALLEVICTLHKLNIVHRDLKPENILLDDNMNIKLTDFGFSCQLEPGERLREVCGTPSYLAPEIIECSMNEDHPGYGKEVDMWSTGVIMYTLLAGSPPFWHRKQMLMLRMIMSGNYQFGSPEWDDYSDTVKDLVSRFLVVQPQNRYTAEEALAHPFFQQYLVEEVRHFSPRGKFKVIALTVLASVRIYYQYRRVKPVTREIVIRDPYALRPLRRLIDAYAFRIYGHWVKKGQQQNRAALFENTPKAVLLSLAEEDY
Chain of Serine/threonine-protein kinase pim-1 (Homo sapiens) (P11309 whole entry, looked up): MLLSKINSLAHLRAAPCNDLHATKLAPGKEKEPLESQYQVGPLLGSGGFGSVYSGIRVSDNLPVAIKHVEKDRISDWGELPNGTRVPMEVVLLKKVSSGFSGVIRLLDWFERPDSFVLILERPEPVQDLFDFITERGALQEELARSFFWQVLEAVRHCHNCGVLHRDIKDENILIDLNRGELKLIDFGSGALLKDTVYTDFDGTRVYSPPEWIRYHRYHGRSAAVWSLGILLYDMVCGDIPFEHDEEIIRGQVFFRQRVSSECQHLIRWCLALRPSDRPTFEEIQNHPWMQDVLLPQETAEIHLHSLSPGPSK

With `CCCN1CCC(c2ccc(Nc3nc(Nc4cc(F)ccc4C(N)=O)c4cc[nH]c4n3)c(OC)c2)CC1`, the inhibition was 66.6% in assay [1]; 7.27% in assay [2]; 42.6% in assay [3]; 21.7% in assay [4]; 78.7% in assay [5]; 5.57% in assay [6]. In addition, the inhibition in assay [7] is 10.7%; in [8], 3.26%; in assay [9], 7.76%; in assay [10], 7.99%; in [11], 41%; in assay [12], 0.01%. The inhibition in assay [13] worked out at 20.7%; in [14], 51.3%; in assay [15] it was 80.7%; in [16], 25.7%; in assay [17], 71.7%; in assay [18] it was 7.64%. Also, the values for the inhibition in assay [19] and in assay [20] were 45.3% and 1.98%, respectively.
Consider `CCn1c(-c2nonc2N)nc2c(C#CC(C)(C)O)nc(OC[C@H](N)c3ccccc3)cc21`, for which the inhibition in [1] is 35.4%; in [2], 1.25%; in assay [3], 18.4%; in [4], 17.7%; in assay [5] it was 82.1%; in [6] it was 1.77%. The inhibition is 2.97% in assay [7]; 3.54% in assay [8]; 2.92% in assay [9]; 1.39% in [10]; 18.1% in assay [11]; -0.65% in [12]. Also, the inhibition is 8.04% in assay [13]; 2.23% in assay [14]; -1.37% in [15]; 2.76% in [16]; 5.27% in assay [17]; 1.54% in assay [18]. For the same molecule, the inhibition came to 3.63% in [19] and 0.71% in [20].
Turning to `N#Cc1c(NC(=O)CN2CCOCC2)sc2c1CCCC2`, the inhibition worked out at 5.29% in assay [1]; 1.24% in [2]; 1.29% in assay [3]; 3.07% in [4]; 1.6% in assay [5]; 3.42% in assay [6]. Also, the inhibition in assay [7] came out at 6.68%; in assay [8] it was 1.2%; in assay [9], 6.58%; in assay [10], 1.3%; in [11], 1.25%; in [12], 0.47%. Further, the inhibition in [13] was 0.86%; in assay [14], 6%; in assay [15] it was 9.65%; in [16] it was 5.37%; in assay [17], 6.47%; in [18], 0.03%. Also, the values for the inhibition in assay [19] and in [20] were 0.16% and 0.29%, respectively.
For `O=C(O[C@H]1CN[C@H](C#Cc2cc3ncnc(Nc4ccc(Cc5ccccc5)cc4)c3s2)C1)N1CCOCC1`, the inhibition in assay [1] was 2.78%; in assay [2], 1.7%; in assay [3], 0.44%; in assay [4], 0.46%; in assay [5], -1.31%; in assay [6] it was 2.67%. Also, the inhibition was 7.67% in [7]; 9.26% in assay [8]; 48.1% in [9]; -0.11% in [10]; 0.4% in assay [11]; 0.94% in assay [12]. The inhibition came out at 0.47% in assay [13]; 3.11% in assay [14]; 3.13% in assay [15]; 3.27% in assay [16]; 2.45% in [17]; 1.81% in [18]. For the same molecule, the inhibition in [19] came out at 0.55%; in [20] it was 0.21%.
In the case of `COc1cccc(-n2ncc3c(N/N=C/c4ccc(F)cc4)ncnc32)c1`, the inhibition in assay [1] is 6.87%; in assay [2], 1.23%; in [3], 2.4%; in [4] it was 2.6%; in assay [5], 5.51%; in [6], 4.58%. The inhibition is 17.5% in assay [7]; 4.13% in assay [8]; 13.3% in assay [9]; 1.91% in assay [10]; 1.76% in assay [11]; 0.08% in assay [12]. Besides, the inhibition in [13] came to 0.35%; in assay [14], 2.66%; in [15] it was 5.43%; in assay [16], 5.34%; in [17], 6.87%; in [18], 1.15%. Besides, the inhibition is 1.15% in [19] and -0.5% in [20].
Take `CCN(CC)S(=O)(=O)c1ccc(OC)c(Nc2ncc(-c3ccccc3)o2)c1`: the inhibition was 18.7% in assay [1]; -1.02% in assay [2]; 0.8% in assay [3]; -0.34% in [4]; 7.01% in assay [5]; 1.28% in assay [6]. Moreover, the inhibition amounted to 5.6% in assay [7]; 1.51% in [8]; 2.53% in assay [9]; 0.71% in assay [10]; 0.33% in assay [11]; 1.24% in assay [12]. For the same molecule, the inhibition in assay [13] was 1.76%; in assay [14], -0.59%; in assay [15], 12.3%; in assay [16] it was 2.23%; in assay [17], 2.3%; in assay [18] it was 1.35%. The inhibition was 0.97% in [19] and -0.31% in assay [20].
With `CNC(=O)c1cccc(C#Cc2cncnc2Nc2ccc(OCc3cccc(F)c3)c(Cl)c2)c1`, the inhibition is 23.2% in [1]; -0.97% in assay [2]; 0.31% in assay [3]; -3.3% in assay [4]; -0.86% in assay [5]; 3.12% in [6]. In addition, the inhibition in assay [7] is 26.2%; in [8], 1.92%; in assay [9], 13.1%; in [10], -2.05%; in assay [11], -2.06%; in [12], 0.44%. Also, the inhibition is 0.79% in assay [13]; -2.47% in [14]; 2.19% in assay [15]; 2.39% in assay [16]; 3.44% in [17]; 0.55% in assay [18]. For the same molecule, the inhibition was determined as 0.54% in assay [19] and 0.37% in [20].

In general, inhibition refers to the change of the read-out against control, counted positive when it falls.
